High-throughput results from PubChem BioAssay.
B2AR arrestin – qHTS assay of beta-arrestin-biased ligands of beta2-adrenergic receptor; Beta-2 adrenergic receptor (Homo sapiens), P07550; beta-arrestin recruitment to beta2AR, cell-based reporter; Potency, µM (top dose mostly 46.1 µM), for inactives: at the top dose activation, hits mostly activators; 330,000 tested, 0.02% active; AID 492947, 2010;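 also: potency is read from the fitted curve at half-maximal effect; 0% = DMSO controls and full agonism = EC100 isoproterenol or metaproterenol; nearly all actives have a fitted effect of over 65% in size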
Target sequence (P07550 whole entry, looked up): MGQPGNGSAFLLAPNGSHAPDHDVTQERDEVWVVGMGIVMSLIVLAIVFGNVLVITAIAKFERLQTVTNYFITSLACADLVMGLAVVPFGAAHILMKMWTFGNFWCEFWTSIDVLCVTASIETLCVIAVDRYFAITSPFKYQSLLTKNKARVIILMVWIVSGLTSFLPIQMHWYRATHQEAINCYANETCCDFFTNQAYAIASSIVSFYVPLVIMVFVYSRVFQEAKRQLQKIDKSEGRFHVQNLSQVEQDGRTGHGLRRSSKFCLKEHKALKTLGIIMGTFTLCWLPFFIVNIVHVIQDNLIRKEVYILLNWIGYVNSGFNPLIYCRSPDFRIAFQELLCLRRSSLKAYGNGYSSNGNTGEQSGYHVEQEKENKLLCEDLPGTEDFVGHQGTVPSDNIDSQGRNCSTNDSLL
aGlu spleen mod – qHTS Assay for Inhibitors and Activators of Human alpha-Glucosidase From Spleen Homogenate; Lysosomal alpha-glucosidase (Homo sapiens), P10253; 240,000 tested, 0.006% active; Potency, µM (top dose mostly 79.9 µM), for the others: at the top dose activity change, negative = inhibition, hits mostly inhibitors; human spleen homogenate, 4-MU-alpha-glucoside fluorescence;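 also: potency is read from the fitted curve at half-maximal effect; 0% = enzyme with vehicle and -100% = no enzyme basal signal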
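Enzyme source: human spleen homogenate, 1 ug/well. Buffer 50 mM citric acid/K phosphate pH 5.0, 0.01% Tween-20. 4-MU-alpha-glucoside 1 mM; 37 C x 40 min; NaOH/glycine stop; fluorescence.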
Coupling enz – qHTS Assay for Inhibitors of Fructose-1,6-bisphosphate Aldolase from Giardia Lamblia: Coupling assay counterscreen. coupling enzyme system counterscreen, AmpLite Red fluorescence. AID 2472, 2010. activity change, negative = inhibition, % at 58.2 µM, hits read low. 290,000 tested, 0.67% active; in the data active = activity change below about -30%
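Fluorescence at 525 nm excitation and 598 nm emission measured inhibition of the coupled detection system without aldolase. Compounds (at 57.5 uM final) were preincubated 10 min at room temperature with coupling enzyme reagent before a 20 min substrate/AmpLite Red step.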
GAA inhib – qHTS Assay for Inhibitors of Human alpha-Glucosidase as a Potential Chaperone Treatment of Pompe Disease | purified human GAA, 4-MU-alpha-glucoside fluorescence | 200,000 tested, 0.005% active | Potency, µM (series often up to 76.9 µM), without a hit: top-dose activity change, negative = inhibition, usual class: inhibitors | Lysosomal alpha-glucosidase (Homo sapiens), P10253;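 also: potency is read from the fitted curve at half-maximal effect; plate controls were uninhibited enzyme wells for no effect and no-enzyme background for full effect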
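Compounds are titrated up to 77 uM against 4 nM human enzyme. Substrate 4-methylumbelliferyl-alpha-D-pyranoside (400 uM) reacts 20 min at room temperature in pH 5.0 buffer; liberated 4-methylumbelliferone is read at 440 nm.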
GAA glycogen – qHTS Assay for Inhibitors and Activators of Human alpha-Glucosidase Cleavage of Glycogen | Lysosomal alpha-glucosidase (Homo sapiens), P10253 | recombinant GAA, glycogen substrate, Amplex Red glucose oxidase fluorescence | Potency, µM (series often up to 76.4 µM), for inactives: at the top dose activity change, negative = inhibition, hits mostly inhibitors | 300,000 tested, 0.38% active;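 also: potency is read from the fitted curve at half-maximal effect; 0% = full enzyme reaction and -100% = no-enzyme basal signal; the screen sought inhibitors and activators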
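Recombinant enzyme (4 nM final) with compounds titrated up to 77 uM and bovine liver glycogen (30 ug) in citrate pH 5.0, 0.01% Tween-20, 37 C 40 min. Released glucose detected by Amplex Red/glucose oxidase (Ex 573/Em 610); AC50 from Hill fits.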
* hit, by the source's call; ? = inconclusive; . = not tested or not shown; [ ] = remark or other dose. Hits are enriched below; roughly 0.85% of the tested compounds scored in any of these assays. Unless noted, calls follow the shape of the dose curve; as a rule, active = well fitted curve in the direction sought with a large enough effect; inconclusive = small, poorly fitted or top-dose-only effect, or another doubt; inactive = no such curve, though single readings can be large; an effect the other way counts as inactive or inconclusive. Unless noted, % is scaled to controls: 0 for no effect and ±100 for the full control effect.

SMILES	B2AR arrestin	aGlu spleen mod	Coupling enz	GAA inhib	GAA glycogen
CC1=NN(C(N)=S)C(=O)C1N=Nc1ccccc1 (configuration not stated)	1.41µM*	-5.7%	3.5	-8.7%	-0.6%
CCC1Cc2c(nc(N)c3c(N)nc(N4CCOCC4)c(C#N)c23)O1 (configuration not stated)	-0.2%	5.0%	-22.0	13.2%	-2.3%
CCCSc1cc(NCCOC(=O)CCC)c([N+](=O)[O-])c2nonc12	0.2%	0.6%	-2.8	-7.2%	-7.7%
C=CC1=C2C=C(C3CC3)N(CCN3CCOCC3)C=C2C(=O)C(C)(OC(=O)c2ccco2)C1=O (configuration not stated)	.	9.3%[17.4 µM]	-22.2	.	.
CC(C)c1ccc(NC(=S)NNC(=O)c2cccnc2)cc1	-0.3%	-1.2%	2.0	12.4%	?
COc1ccc(OC)c(C2=Nn3c(nnc3-c3cc(OC)ccc3OC)SC2)c1	.	10.2%	0.6	.	.
O=[N+]([O-])c1ccc(O)c(C=Nc2ccc3oc(Cc4ccc(Cl)cc4)nc3c2)c1	0.1%	1.4%	-35.3*	-7.3%	15.6%
COCCn1c(=O)c(-c2cccc(C#N)c2)nc2cnc(N3CCN(C)CC3)nc21	.	3.0%	-0.4	.	.
CCOC(=O)N1CCN(C(=O)Nc2cccc3ccccc23)CC1	-0.3%	-0.5%	-1.6	13.2%	6.3%
Cc1[nH][nH]c(=O)c1C(c1c(C)[nH][nH]c1=O)c1cn(Cc2ccc(Cl)c(Cl)c2)c2ccccc12	-0.8%	-9.4%	-49.1*	?	?
Cc1ccsc1/C=N\NC(=O)CC(=O)NCc1ccccc1	0.0%	-6.2%	-36.2*	-4.1%	1.8%
COC(=O)CN1C(=O)C2(C(C#N)=C(N)Oc3c2c(C)nn3-c2ccccc2)c2ccccc21 (configuration not stated)	0.1%	-14.2%	-50.0*	-4.7%	-10.5%
COc1ccc(-c2nc3cnc(N(C)C)nc3n(CCC#N)c2=O)cc1	.	-6.0%	0.3	.	.
Cc1c(CN2CCCCC2)c(O)n(CCCO)c(=O)c1C#N	-0.1%	0.3%	-30.5*	0.2%	3.7%
COc1cc(C(=O)Oc2c(CN3CCOCC3)cc(Cl)c3cccnc23)cc(OC)c1OC	3.55µM*	4.4%	-7.2	-1.4%	13.2%
COc1ccc(C2/C=C\CN(Cc3ccccc3)C(C)C(=O)N2Cc2ccc(F)cc2)cc1 (configuration not stated)	.	-9.6%	0.2	.	.
COCCNC(=S)N/N=C(\C)c1ccc(Cl)s1	10µM*	-7.6%	-1.1	.	-20.6%
CC(C)NCC(O)c1ccc(NS(C)(=O)=O)cc1 (configuration not stated)	.	9.3%	2.4	-8.5%[15.4 µM]	-4.4%
COc1ccccc1N1CCN(C(=O)Cc2cccs2)CC1	0.0%	-1.6%	-32.2*	-0.9%	1.1%
Cc1ccc(NC(=O)c2ccc3c(c2)C(=O)N(CC2CCCO2)C3=O)cc1C (configuration not stated)	7.08µM*	0.5%	1.0	3.6%	2.2%
CC(=O)N1CCc2c(sc3nc(SCC(N)=O)n(-c4ccc(F)c(Cl)c4)c(=O)c23)C1	.	.	.	.	5.9%[76.3 µM]
CCCn1c(O)c(CN2CCCCC2)c(C)c(C#N)c1=O	0.1%	-0.6%	-39.7*	-5.1%	4.8%
Cc1ccc(NC(=S)NNC(=O)c2c(Cl)c(C)nn2C)cc1	5.2%	-3.2%	1.9	0.3%	?
COc1ccccc1-c1cncnc1NCc1ccccc1	.	5.1%	5.4	.	.
CC(=O)Nc1ccc(Nc2nnc(-c3ccc(C)c(S(=O)(=O)NCCO)c3)c3ccccc23)cc1	-0.6%	.	-0.7	.	-9.9%[76.3 µM]
SMILES	B2AR arrestin	aGlu spleen mod	Coupling enz	GAA inhib	GAA glycogen
CCc1c2c(nc3ccc(OC)cc13)-c1nc3ccccc3c(=O)n1C2	.	24.8%	-1.3	.	.
O=C(O)Cc1cn(Cc2ccc(F)cc2)c2ccccc12	-0.2%	-1.1%	11.6	0.0%	2.4%
COc1cc(OC)cc(-c2nnc3n2N=C(c2c(OC)cccc2OC)CS3)c1	.	-8.3%	-3.1	.	.
O=S(=O)(N/N=C\c1ccc(-c2ccccc2Cl)o1)c1ccccc1	-1.3%	3.7%	6.9	5.9%	24.9µM*
CSCC[C@H](NC(=O)[C@H](CC(C)C)NC(=O)CNC(=O)[C@H](Cc1ccccc1)N(C)C(=O)[C@H](Cc1ccccc1)NC(=O)[C@H](CC(=O)O)NC(=O)[C@@H](N)CC(=O)O)C(N)=O	.	-0.6%	-0.2	.	.
COc1ccc(SCC(CC(C)C)N2CCN(CCc3ccccc3)CCC2=O)cc1 (configuration not stated)	.	-7.6%	0.4	.	.
O=C1C(Nc2ccccc2)=C(N2CCCCC2)C(=O)c2ccccc21	-0.2%	-0.3%	-49.5*	6.1%	-16.2%
O=[N+]([O-])/C(=C\Nc1ccccc1Cl)S(=O)(=O)c1ccccc1	-1.2%	-5.9%	-14.7	5.9%	-11.4%
Cc1ccc(N2C(=O)CC(N(O)C3CC(=O)N(c4ccc(C)cc4)C3=O)C2=O)cc1 (configuration not stated)	0.0%	-3.8%	0.7	9.1%	?
Oc1ccc(N2CCN(c3ncnc4sc5c(c34)CCC5)CC2)cc1	0.5%	-4.3%	-0.4	-0.3%	14µM*
CC(N=Cc1cccc(O)c1O)c1ccccc1 (configuration not stated)	?	-4.5%	-39.0*	?	?
Cc1ccc(N2C(=O)C(Cl)=C(Nc3c(C)n(C)n(-c4ccccc4)c3=O)C2=O)cc1	-0.1%	-9.4%	3.9	-5.3%	25.1µM*
N#C/C(=C\c1cc(O)c(O)c(O)c1)C(N)=O	-0.3%	?	-48.8*	.	5.01µM*
CC(NC(=O)Nc1ccccc1O)(C(F)(F)F)C(F)(F)F	0.0%	2.6%	-2.4	-11.9%	15.8µM*
Cc1ccccc1C(=O)NN1C(=O)CSC1=S	-0.8%	3.5%	0.8	-1.4%	?
O=c1c(O[C@@H]2O[C@H](CO)[C@@H](O)[C@H](O)[C@H]2O)c(-c2ccc(O)cc2)oc2cc(O)cc(O)c12	-0.2%	-8.2%	0.6	.	.
O=S(=O)(c1ccc(Cl)nc1)N1CCCc2ccccc21	0.1%	-8.8%	-33.3*	1.1%	7.7%
O=C(c1ccc(Cl)cc1)c1ccc(CN2C(=O)c3ccccc3C2=O)o1	-0.3%	-0.8%	0.7	9.3%	-7.7%
Cc1ccc(-n2c(N)c(C(=O)N3CCN(C)CC3)sc2=S)cc1	0.3%	-9.8%	-33.9*	-5.6%	-8.5%
Nc1ccc(Nc2ccccc2)c(Cl)c1	0.4%	-5.5%	0.3	0.2%	35.5µM*
COc1ccccc1CNC(=O)CSc1ccccc1	-0.3%	-10.0%	-1.3	6.1%	-8.7%
C[C@@H](O)C(N)C(=O)O (some centres not stated)	.	1.6%	-2.1	.	.
